Measured values reported in PubChem BioAssay (NCI).
The panel holds about 83,000 compounds, 20% with a hit somewhere; the sample as a whole holds those more often.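 Each cell line was grown in a 96-well plate and treated with one concentration of compound for 48 hours. Values below 10 were considered active.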 A number with no mark means an inactive call. Active and inactive are the calls of the source.

Tested on: SNB-75 CNS
Assay: NCI-60 one-dose screen, 48 h (100 = growth as untreated, 0 = no growth, -100 = all killed)
Settings: 10 µM
Procedure: Growth inhibition of the SNB-75 human tumor cell line is measured as a screen for anti-cancer activity. Cells are grown in 96 well plates and exposed to the test compound for 48 hours. Compounds are tested at a single concentration, which is 10^-5 M for most compounds. The reported endpoint is percent growth (GI% or GIPRCNT), where numbers from 0 - 100% represent growth inhibition, and numbers from -100% - 0 represent cell death. For example, a value of 40 represents 60% growth inhibition. A value of 0 means no net growth occurred over the course of the experiment. A value of -40 indicates 40% of cells at the beginning of the experiment died by the end of the experiment. A value of -100 means all cells are dead at the end of the experiment.
NCI-60 Human Tumor Cell Lines Screen was performed using the standard one-dose NCI protocol, which is described in more detail at https://dtp.cancer.gov/discovery_development/nci-60/default.htm.
Compounds with GIPRCNT values below 10 were considered active. Activity score was based on GIPRCNT using the following formula: […]
Score is 0 for GIPRCNT values of 100 or above, 50 for GIPRCNT values of 0, and 100 for GIPRCNT values of -100.

| SMILES | growth |
| --- | --- |
| CCCn1c(=O)c2c(nc(-c3cccc(OCCCCl)c3)n2C)n(CCC)c1=O | -12.7% (active) |
| CCCCCC(=O)N1c2ccccc2NC2=C(C(=O)CC(c3ccc(OC)c(OC)c3)C2)C1c1ccc(C(F)(F)F)cc1 (stereo not given) | 82.7% |
| CC(=O)n1nc(C(=O)OC(C)(C)C)c2cc(F)c(F)cc21 | 80.2% |
| CCSc1nc2c([nH]1)c(=O)n(C)c(=S)n2C | 126% |
| O=C(COc1ccc(-c2nc3ccccc3[nH]2)cc1)N=Nc1c(O)[nH]c2ccccc12 | 104% |
| COc1cccc(-c2nnc(COc3ccc(-c4nc5ccc(C)cc5[nH]4)cc3OC)o2)c1 | 56.6% |
| CC(C)(C)CC(C)(C)c1ccc(O)c(Cc2ccc(Cl)cc2Cl)c1 | -77.7% (active) |
| Fc1cc(-c2ncc(-c3cc(F)c(F)c(F)c3)c(NC3CCCCCC3)n2)cc(F)c1F | 85.7% |
| O=C(N/N=C/c1ccccc1O)c1ccccc1 | 56.6% |
| COc1cc2nc(Sc3sc(N)nc3C)n(-c3ccc(Oc4ccccc4)cc3)c(=O)c2cc1OC | 86.7% |
| COc1cc(CSc2nc3ccc(Cl)cc3c(=O)n2Cc2ccccc2)cc(OC)c1OC | -34.5% (active) |
| Cc1cc(O)c(C2=NN(c3ccc(S(N)(=O)=O)cc3)C(c3ccc(N(C)C)cc3)C2)c(C)c1Cl (stereo not given) | 78.7% |
| COc1cccc2c1C(=O)c1c(O)c3c(c(O)c1C2=O)C[C@@](O)(C(=O)COC(=O)c1ccccc1)C[C@@H]3OC1CC(N)C(O)C(C)O1 (stereo not given in full) | -84.3% (active) |
| COC(=O)c1cnc2c(c1)Oc1ccc(Cl)cc1-c1cc(C)nn1-2 | 91.7% |
| Fc1ccc(Nc2ccnc(N3CCN(c4ccnc5cc(Cl)ccc45)CC3)n2)cc1 | 74.2% |
| CCOC(=O)c1ccc(NC(=O)Nc2nncs2)cc1 | 19.6% |
| O=[N+]([O-])c1cc2ncccc2c2ncccc12 | 88.2% |
| COc1ccc(C(=O)c2sc3nc(-c4cccs4)ccc3c2N)cc1OC | 52.1% |
| COCc1cc2c(cc1Br)OCO2 | 87.1% |
| COC(=O)[C@]12CC[C@@H](C)[C@H](C)[C@@H]1C1=CC[C@@H]3[C@@]4(C)C/C(=N\O)[C@H](O)[C@@]5(C)COC(=C45)C[C@@]3(C)[C@]1(C)CC2 | -87.8% (active) |

| SMILES | growth |
| --- | --- |
| O=S(=O)(NC1c2ccccc2Oc2ccccc21)c1cc(Cl)ccc1Cl | 90.2% |
| N#Cc1ncc(-c2cc(F)ccc2F)c(NC2CCCCCC2)n1 | 67.3% |
| Cc1cccc2c(Nc3ccc(NS(C)(=O)=O)cc3)c3ccc([N+](=O)[O-])cc3nc12 | 19.7% |
| COc1cc(Cn2c(-c3ccccc3)c(Cl)c3c2-c2oncc2CC3)cc(OC)c1 | 94.8% |
| CC(=O)Nc1nc(C)c(C(=O)NNC=O)s1 | 94.8% |
| CCOC(=O)c1c(C)n(-c2ccc(Cl)cc2)c2ccc(OC(=O)/C=C/c3ccccc3)cc12 | 66.6% |
| CCOC(=O)c1c(O)c2cc(-c3ccccc3)nc(OCC)c2c(=O)n1C | 95.6% |
| Cc1[nH]nc2c(=S)[nH]c(=O)[nH]c12 | 89.7% |
| O=C(OCC1OC(n2cc(C(F)(F)F)c(=O)[nH]c2=O)CC1OC(=O)c1ccc([N+](=O)[O-])cc1)c1ccc([N+](=O)[O-])cc1 (stereo not given) | 90.8% |
| CCOC(=O)c1cc2c(n1Cc1cccc(OC)c1)-c1oncc1CC2 | -5.1% (active) |
| CCNC1(NC#N)CCCCC1 | 91.2% |
| COc1ccccc1CNCCCN1C(=O)c2ccc3c4c(ccc(c24)C1=O)C(=O)N(CCCNCCNCCCN)C3=O | 28.4% |
| Nc1nc2c(ncn2C2OC3COP(=O)(O)OC4C(COP(=O)(O)OC2C3O)OC(n2cnc3c(N)ncnc32)C4O)c(=O)[nH]1 (stereo not given) | 104% |
| CC(C)C[C@H](NC(=O)CCn1ccc2ccccc2c1=O)B(O)O | 77.8% |
| O=C(Nc1ccc(CN2CCOCC2)cc1)c1ccc(-c2cc(Cl)ccc2Cl)o1 | 48% |
| C#CCNCCN1C(=O)c2ccc3c4c(ccc(c24)C1=O)C(=O)N(CCNCC#C)C3=O | 75.4% |
| C/C=C\COc1cc(C)c(Cl)cc1Cl | 88.9% |
| CCCc1c(CC)c(=N)c2ccccc2n1C | 73.4% |
| N/C(=N\O)c1cn(C2OC(CO)C(O)C2O)c2ncnc(N)c12 (stereo not given) | -7.06% (active) |
| CCCCn1c(=O)[nH]c(N)c(C(c2ccc(Cl)cc2)c2c(N)[nH]c(=O)n(CCCC)c2=O)c1=O | 57.1% |
